Drawing on PubChem BioAssay (NCATS), this text covers outcome and Potency for six compounds.

The structures appear in SMILES notation. Results filed as inconclusive are left out. The source made the active and inactive calls. Calls come from the whole dose curve; as a rule, active = well fitted curve in the direction sought with a large enough effect; inconclusive = small, poorly fitted or top-dose-only effect, or another doubt; inactive = no such curve, though single readings can be large; an effect the other way counts as inactive or inconclusive.

Test [1] is described as follows: HPAF-II 24hr Apoptosis Induction qHTS against the NCATS CANVASS Library (AID 1347356). An outline of the steps: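 Apoptosis induction in HPAF-II pancreatic cancer cells is measured as caspase-3/7 luminescence after a 24-hour exposure to compounds.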
A short description of test [2]: HEK293 18hr Apoptosis Induction qHTS against the NCATS CANVASS Library (AID 1347357). Note: potency is the fitted concentration of half-maximal effect. The gist of the method:
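Natural products applied to HEK293 for 18 hr; Caspase-Glo 3/7 readout.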
Background: Quantitative high-throughput screening tests each substance at several concentrations.

Test [3] can be described thus: HPAF-II 18hr Apoptosis Induction qHTS against the NCATS CANVASS Library (AID 1347360). The gist of the method:
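Luminescent DEVD-substrate signal, proportional to caspase activity, is measured in HPAF-II cells after 18-hour treatment across a concentration series; doxorubicin serves as control.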

Test [4] can be described thus: HEK293 12hr Apoptosis Induction qHTS against the NCATS CANVASS Library (AID 1347361). The gist of the method: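 Luminescent caspase-3/7 signal, proportional to enzyme activity, was recorded from HEK293 cultures in DMEM + 10% FBS treated for 12 hours with titrated natural products (11 points). Doxorubicin (0.1nM - 4uM) served as control.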
For test [5], the system named is NAD(P)H diaphorase (Clostridium kluyveri). Description: Diaphorse counterscreen qHTS: Assay Interference Panel against the NCATS CANVASS Library (AID 1347362). An outline of the steps: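 Clostridium kluyveri diaphorase in PBS + 0.01% Tween-20 preincubated 15 min with compounds. Resazurin and NADH then added for 5 min at room temperature in the dark; resorufin fluorescence read (ex 525, em 598).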
(In general: A counterscreen serves to expose hits that act by an unwanted route or on another target.)

Test [6] in a line: KB-3-1 Cancer Cell Toxicity qHTS against the NCATS CANVASS Library (AID 1347366). Note: nearly all actives have a fitted effect of over 75% in size. Note: potency is the fitted concentration of half-maximal effect. An outline of the steps:
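Cytotoxicity toward KB-3-1 cells (500/well, DMEM + 10% FBS) was scored by CellTiter-Glo luminescence following 72 hr exposure at 37C, with bortezomib titrated as control.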

Test [7] can be described thus: MCF7 Cancer Cell Toxicity qHTS against the NCATS CANVASS Library (AID 1347369). Note: potency is the fitted concentration of half-maximal effect. The gist of the method:
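This 72 hr qHTS scored MCF7 viability by CellTiterGlo luminescence, with 500 cells/well; bortezomib titration ran as control.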

Test [8] addresses Nuclear receptor subfamily 1 group I member 3 (Homo sapiens) (UniProt Q14994). Description: qHTS for Constitutive Androstane Receptor (CAR) Antagonist screened against the NCATS CANVASS Library (AID 1347372). Note: potency is the fitted concentration of half-maximal effect. The gist of the method: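 HepG2 cells stably carrying hCAR and CYP2B6-2.2kb luciferase reporter, 2500 cells/well, compound with 50 nM CITCO agonist for 24hr at 37C. ONE-Glo luminescence measured CAR activity; CellTiter-Fluor read viability.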

For test [9] the target is unchanged. Description: qHTS for Constitutive Androstane Receptor (CAR) Agonist screened against the NCATS CANVASS Library (AID 1347373).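 Note: every well also contained 1.5 µM PK11195 alongside the test compound.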 The gist of the method: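 CAR agonism is scored as CYP2B6-promoter luciferase induction in a double-stable transfected HepG2 line, where 1.5uM PK11195 is included in each well. Compounds were tested over a 24hr exposure.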
Test [10] in a line: 10-beta competent E. coli microbial cell viability qHTS against the NCATS CANVASS Library (AID 1347376). Note: series mostly up to about 46 µM. An outline of the steps: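 Cytotoxicity toward competent E. coli is scored from cellular ATP content via BacTiter-Glo luminescence following overnight compound exposure at 37C, 5% CO2.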
Test [11] in a line: qHTS for H2AX Agonists against the NCATS CANVASS Library (AID 1347378).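 Note: phospho-H2AX S139 level in CHO-K1 lysates by TR-FRET emission ratio.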 Note: potency is the fitted concentration of half-maximal effect. An outline of the steps:
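Signal is the 665/620 nm emission ratio from europium cryptate and d2 antibody pair, rising with S139-phosphorylated H2AX. CHO-K1 cells saw test agents for 3 hr at 37C; detection ran 24 hr at room temperature.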

The nature of test [12]: qHTS for Inflammasome Signaling Inhibitors: IL-1-beta AlphaLISA screen against the NCATS CANVASS Library (AID 1347379).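 For Potency: secreted IL-1B measured as AlphaLISA emission at 615 nm; potency is the fitted concentration of half-maximal effect.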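 Note: human THP-1 cells primed with LPS then triggered with ATP.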 The gist of the method:
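Human THP-1 cells were pretreated 1 hr at 37 °C with compounds (up to 57.5 uM final), then stimulated with LPS (250 ng/mL final) and ATP (1.25 mM final). Secreted IL-1B was read by AlphaLISA after 16 hr.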

Test [13] is described as follows: Cytotoxicity qHTS for assessment of Hepg2 cells membrane integrity screened against the NCATS CANVASS Library (AID 1347387). An outline of the steps: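 Fluorescence proportional to lysed-cell number, from LDH leaking out of HepG2 cells exposed 5 hr at 37C to 0.59 nM - 46 uM compound (11-point qHTS), is measured after 10 min with CytoTox-ONE.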
A short description of test [14]: Vero-766 cells viability qHTS against the NCATS CANVASS Library: Counterscreen for Zika virus inhibition assay (AID 1347394). Note: series mostly up to about 46 µM; nearly all actives have a fitted effect of over 60% in size. An outline of the steps:
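Counterscreen for toxicity: Vero 766 cells exposed 72 h to an 11-point compound series, viability by CellTiter-Glo.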

The nature of test [15]: Viability qHTS for inhibitors of the SERCaMP assay screened against the NCATS CANVASS Library (AID 1347400). Note: nearly all actives have a fitted effect of over 70% in size. Note: potency is the fitted concentration of half-maximal effect. An outline of the steps: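 Cytotoxicity counter-screen: ATP content (CellTiter-Glo luminescence) of SH-SY5Y-GLuc SERCaMP MJH297 cells after 48 h at 37C with compounds in an 11-point qHTS series.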
The nature of test [16]: qHTS for ATAD5 Antagonist screened against the NCATS CANVASS Library (AID 1347370). Note: nearly all actives have a fitted effect of over 65% in size. Note: potency is the fitted concentration of half-maximal effect. An outline of the steps:
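HEK293T cells with a stably integrated ATAD5-controlled luciferase reporter were exposed to compounds (11-pt) alongside 10 uM 5-fluorouridine as ATAD5 stabilizer for 16hr at 37C. Viability was read by CellTiter-Fluor fluorescence, then ATAD5 by luminescence.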

Test [17] is described as follows: Secretion counterscreen for inhibitors of the SERCaMP assay screened against the NCATS CANVASS Library (AID 1347390).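 Note: light from luciferase secreted into medium read as a measure of general secretion.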 Note: potency is the fitted concentration of half-maximal effect. An outline of the steps: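 Natural products are titrated in an 11-point series up to 77 uM onto SH-SY5Y-GLuc STOP cells for 20 h. Secreted reporter activity is measured as coelenterazine-driven luminescence, with Brefeldin A on each plate.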
The nature of test [18]: Redox Reaction Profiling qHTS: Assay Interference Panel against the NCATS CANVASS Library (AID 1347401). The gist of the method: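 Compounds in 11-point series incubated with 5 uM resazurin and 200 uM DTT in 50 mM HEPES pH 7.3, 50 mM NaCl. Resorufin fluorescence (Ex 525/Em 598) read before and after 15 min in the dark.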
Test [19] can be described thus: U-118MG Cancer Cell Toxicity qHTS against the NCATS CANVASS Library (AID 1347351). Note: potency is the fitted concentration of half-maximal effect. An outline of the steps: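 1000 cells/well seeded and rested 4 h at 37 °C before pin transfer of compounds in an 11-pnt series. Exposure 72 h at 37 °C/5% CO2; viability by CellTiter-Glo luminescence after 15 min at room temperature.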
A short description of test [20]: J3T Cancer Cell Toxicity qHTS against the NCATS CANVASS Library (AID 1347371). Note: potency is the fitted concentration of half-maximal effect. An outline of the steps:
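Viability of the J3T glioma line from dog is scored by ATP luminescence after a 72 hr incubation with natural products.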

Nuclear receptor subfamily 1 group I member 3 (Homo sapiens), sequence (Q14994 whole entry, looked up): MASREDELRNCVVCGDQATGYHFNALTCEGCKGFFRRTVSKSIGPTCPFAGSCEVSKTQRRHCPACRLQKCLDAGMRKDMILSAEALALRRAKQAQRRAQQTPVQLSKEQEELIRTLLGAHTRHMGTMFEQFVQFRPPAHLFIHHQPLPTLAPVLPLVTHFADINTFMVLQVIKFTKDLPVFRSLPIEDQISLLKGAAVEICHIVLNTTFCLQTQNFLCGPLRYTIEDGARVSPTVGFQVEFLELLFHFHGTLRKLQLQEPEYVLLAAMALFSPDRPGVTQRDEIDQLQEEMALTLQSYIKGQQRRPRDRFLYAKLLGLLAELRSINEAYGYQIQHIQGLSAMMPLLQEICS

As to `C/C1=C/[C@@H](C)[C@H](O)[C@@H](O)/C=C/CC/C=C/C(=O)O[C@@H]1[C@H](C)C(=O)/C=C/CC1CC(=O)NC(=O)C1`, the call in [1], in [4], in [10] and in test [13] was inactive. Moreover, the Potency result in test [2], in test [3], in test [5], in test [6], in test [7] and in test [9] was “inactive” throughout. In addition, the Potency result in test [11], in [12] and in test [14] was “inactive” in each case. In addition, the Potency in [8] is 2.09 µM (active); in [15], 3.03 µM (active).
For the compound `COc1cc([C@@H]2c3cc4c(cc3C[C@@]3(O[C@@H]5O[C@H](CO)[C@@H](O)[C@H](O)[C@H]5O)COC(=O)[C@H]23)OCO4)cc(OC)c1OC`, the outcome in test [1], in [4], in [10] and in test [13] was inactive. In addition, the Potency result in [2], in [3], in [5], in test [7], in [16] and in test [9] was “inactive” throughout. In addition, the Potency result in test [11], in [12], in test [17] and in test [18] was “inactive” each time. Also, the Potency in test [6] is 0.0372 µM (active); in test [8], 0.066 µM (active); in test [15], 0.048 µM (active).
As for `C/C=C1/CN2C3CC1C1C=CC(=O)N4c5ccccc5[C@@]3(C[C@@H]2C2=C[C@H]3C5CC6N(CC[C@@]67c6ccccc6N(C2=O)[C@@H]37)C/C5=C/C)[C@H]14` (stereo not given in full), the Potency in test [19] was 11.9 µM (active); in test [2] it was 26.4 µM (active); in test [6], 10.5 µM (active); in test [7], 16.5 µM (active); in test [16] it was 5.24 µM (active); in test [20] it was 20.9 µM (active). For the same compound, the Potency was 21.7 µM (active) in [11], 12.2 µM (active) in test [12], 34.3 µM (active) in [17] and 19.1 µM (active) in [15]. The Potency result in [5], in test [9] and in test [18] was “inactive” in each case. Moreover, the call in [10] and in test [13] was inactive.
Consider `C[C@@]12CCC[C@@](C)(C(=O)O)[C@H]1C[C@@H](O)[C@@]13C[C@@H](CC[C@@H]21)[C@](C)(O)C3`, for which the Potency result in test [19], in [2], in [3], in [5], in test [6] and in test [7] was “inactive” each time. In addition, the Potency entry in test [16], in test [20], in test [8], in test [9], in test [11] and in test [12] was “inactive” each time. In addition, the Potency result in test [17], in test [14], in [15] and in test [18] was “inactive” in each case. Besides, the result in test [1], in [4] and in test [13] was inactive.
For `C/C=C/[C@H]1[C@H]2C(=O)c3c(O)c(C)c(O)c(C)c3[C@]1(C(=O)O)C(=O)C=C2C`, the Potency result in test [19], in test [2], in test [3], in test [5], in test [6] and in [7] was “inactive” in each case. Also, the Potency result in test [16], in test [20], in test [8], in test [9], in [11] and in [12] was “inactive” throughout. Also, the Potency entry in test [17], in test [14], in test [15] and in test [18] was “inactive” throughout. The result in test [1], in test [4], in test [10] and in [13] was inactive.
With `CCC(=O)N[C@@H](C[C@H](C)C(Cl)(Cl)Cl)C(=O)N1C(=O)C=C(OC)[C@@H]1C[C@H](C)CCl`, the result in test [1], in [4], in test [10] and in test [13] was inactive. Moreover, the Potency result in [2], in [3], in test [5], in test [6], in [7] and in [16] was “inactive” throughout. For the same compound, the Potency entry in [20], in [9], in test [11], in test [12], in test [17] and in test [14] was “inactive” throughout. Moreover, the Potency result in [15] and in test [18] was “inactive” throughout. For the same compound, in test [8], the Potency is 10.5 µM (active).
